# From PubChem BioAssay
# ERa SRC1 pot: enhancers of ERα–SRC-1 coactivator binding, primary screen, biochemical, TR-FRET, ERα LBD, low estradiol. Estrogen receptor (Homo sapiens), P03372. coactivator binding (% of control), % at 25.6 µM. actives 1.3% (n = 86,000). TR-FRET ERalpha-LBD/SRC-Cy5 coactivator binding, 2 h; 100 = basal binding, no effect. AID 639, 2007; in the data active means activity above about 200%;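 further: binding measured in presence of low estradiol as agonist stimulus; 0% = peptide alone without receptor and 100% = receptor with peptide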
# ERa SRC1 inh: ERα–SRC-1 coactivator interaction inhibitors, primary screen, biochemical, TR-FRET, ERα LBD, estradiol-bound; TR-FRET ER-alpha LBD / SRC-1 peptide; AID 629, 2007; inhibition, % at 25.6 µM; actives 1.7% (n = 86,000); Estrogen receptor (Homo sapiens), P03372; in the data active means inhibition above about 50%;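 further: 0% = receptor plus peptide control and 100% = peptide only without receptor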
# MRP reversal: reversal of MRP1-mediated doxorubicin resistance, primary screen, H69AR cells, doxorubicin co-treatment. H69AR cells + 2 uM doxorubicin, CellTiter-Glo, 72 h. differential viability (reversal), % at 10 µM. actives 0.04% (n = 85,000). AID 602, 2007;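 active means viability drop by adding the cancer drug above about 55%, with treated viability meeting a 40% cutoff, limit read from the data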;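 further: viability without doxorubicin minus viability with 2 µM doxorubicin for each compound; larger differential means the compound sensitizes cells more to doxorubicin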
# Smad3 FoxH1 inh: Smad3/FoxH1 peptide binding inhibitors, primary screen, biochemical, TR-FRET; Mothers against decapentaplegic homolog 3 (Homo sapiens), P84022; TR-FRET Smad3/Dy647-FoxH1 peptide binding, europium anti-His; inhibition, % at 25 µM; actives 0.29% (n = 88,000); AID 630, 2007;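 active means compounds that reduce the energy-transfer binding signal between the protein and its labelled peptide by more than half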;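 further: 0% = Smad3 plus labelled peptide maximal FRET and 100% = peptide-only background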
# MRP1 act: H69AR viability gain despite doxorubicin, primary screen, MRP-1 activator project, H69AR cells, CellTiter-Glo. actives 0.61% (n = 140,000). viability increase, % at 10 µM. viability rescue;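 active means viability gain under doxorubicin at or above a set limit, the compound median plus 3 SD, cut at about 4.7% in these data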;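 further: MRP-1 overexpressing cells given doxorubicin 25 µM after compound pretreatment; 18-22 h compound pretreatment then 72 h with doxorubicin before readout; 0% = doxorubicin-only wells and 100% = vehicle-treated cells without doxorubicin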
# ERb SRC1 inh: inhibitors of ERβ-SRC1 coactivator interaction, primary screen, biochemical, TR-FRET, ERβ LBD, SRC-1 peptide; Estrogen receptor beta (Homo sapiens), Q92731; TR-FRET ER-beta LBD / SRC1-Cy5 peptide binding; receptor agonist-loaded with 1 µM estradiol; inhibition, % at 25.6 µM; actives 1.3% (n = 86,000); AID 633, 2007;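 active means compounds whose percent inhibition of the receptor-coactivator binding signal exceeds about 50% in the single-dose screen, limit read from the data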;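 further: 0% = receptor plus peptide wells without compound and 100% = peptide-only wells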
# Target sequence (Q92731 whole entry, looked up, the tested form may be a part): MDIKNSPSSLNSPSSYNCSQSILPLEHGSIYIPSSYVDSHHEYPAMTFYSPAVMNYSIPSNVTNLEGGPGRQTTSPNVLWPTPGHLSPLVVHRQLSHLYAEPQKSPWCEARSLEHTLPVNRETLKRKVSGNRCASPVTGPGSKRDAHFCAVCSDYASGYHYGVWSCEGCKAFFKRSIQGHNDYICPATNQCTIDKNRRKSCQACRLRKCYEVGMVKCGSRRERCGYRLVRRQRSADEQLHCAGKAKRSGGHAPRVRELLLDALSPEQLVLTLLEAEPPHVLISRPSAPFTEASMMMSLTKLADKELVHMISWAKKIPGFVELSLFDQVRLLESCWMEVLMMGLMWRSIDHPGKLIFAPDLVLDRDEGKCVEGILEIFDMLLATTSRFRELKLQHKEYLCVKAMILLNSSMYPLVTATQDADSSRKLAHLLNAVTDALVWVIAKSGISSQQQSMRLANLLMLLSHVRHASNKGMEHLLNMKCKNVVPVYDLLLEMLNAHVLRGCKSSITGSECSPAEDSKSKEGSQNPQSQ
# * = called active by the depositor; . = not tested or not shown; [ ] = another dose, or the depositor's remark. In the library only some 2.8% were active in any assay of this set; here they are far more common.
SMILES,ERa SRC1 pot,ERa SRC1 inh,MRP reversal,Smad3 FoxH1 inh,MRP1 act,ERb SRC1 inh
COc1ccc(C(C)C)cc1S(=O)(=O)Nc1ccc(Cl)cn1,134,-2,-5,5,-2,74*[fluorescence artefact?]
COc1cccc(-n2nc(-c3ccnn3-c3ccc(F)cc3)c(=O)n(C)c2=O)c1,104,2,-2,-13,-2,74*
CCOC(=O)C(C(C)=O)c1c(Br)c(O)c(O)c2c(C(=O)c3ccc(C)cc3)coc12 (stereo not given),54,43,1,-4,-8,72*[fluorescence artefact?]
Cc1ccc(/C=N/NC(=O)CSCc2ccc(Cl)cc2)cc1,.,.,.,.,6.3*,.
COc1ccc(NC(=O)c2sc3cc(C(F)(F)F)cnc3c2-c2cccs2)cc1,233*[fluorescence artefact?],34,10,26,0,27
CCOC(=O)c1ccc(N2CN=C3SCC(=O)N3C2)cc1,108,-5,-1,-2,5.8*,5
COc1cc(OC)cc(-c2nnc(Nc3nc4c(F)cccc4s3)o2)c1,436*[fluorescence artefact?],34,34,-4,-4,33
CCn1cnc2c1c(=O)n(CC(=O)N1CCc3ccccc31)c(=O)n2Cc1ccccc1,139,-8,3,2,2,-10
CSc1nnnn1-c1ccc(C(=O)OCC(=O)N2CCOCC2)cc1,115,-1,-3,-9,-2,5
CCOc1ccccc1NC(=O)c1cccc(NC(=O)CC(c2ccccc2)c2ccccc2)c1,.,.,.,.,8.6*,.
COc1nnc(-c2ccc(C)c(S(=O)(=O)NCCO)c2)c2ccccc12,77,58*,10,8,0,64*[fluorescence artefact?]
COc1ccc(Cc2nnc(NC(=O)c3c(-c4ccccc4)noc3C)s2)cc1,117,4,-48,-5,3,3
OCCSCc1cc(Cl)cc(Cl)c1O,.,.,.,0,.,.
CCCCc1cc2c(c(NC(=O)CC)n1)c(=O)oc1ccccc12,121,62*[fluorescence artefact?],4,-4,-2,40
O=C(Nc1ccc(F)cc1F)c1noc2c1CCC2,38,86*[fluorescence artefact?],5,-14,-1,91*[fluorescence artefact?]
c1ccc2c(c1)c1ccccc1n2Cn1c2ccccc2c2ccccc21,.,.,.,-18,.,.
COc1cccc(/C=N/NC(=O)C(=O)Nc2ccccc2OC(F)(F)C(F)F)c1O,.,.,.,.,-1,.
COc1ccc(-c2nc(Cn3c(SCc4ccc(C)cc4)nc4ccncc43)c(C)o2)cc1OC,217*,42,-18,3,-2,36
Cc1nccn1-c1ncnc2sc3c(c12)CCCC3,93,1,2,5,-3,63*
Nc1c(S(N)(=O)=O)cc(S(N)(=O)=O)cc1S(N)(=O)=O,.,.,.,44,.,.
Cc1ccc(S(=O)(=O)N2CCN(C(=O)CSc3ncc(C(F)(F)F)cc3Cl)CC2)cc1,94,69*,-3,-22,-5,1
Cc1ccc(S(=O)(=O)OCC(=O)O)cc1,.,.,.,0,.,.
CC(C)CSC[C@@H]1O[C@H](n2cnc3c(N)nccc32)[C@H](O)[C@H]1O,.,.,.,13,.,.
COc1cc(-c2nn3c(-c4ccccc4)nnc3s2)cc(OC)c1OC,107,5,-3,6,-2,-3
N#C/C(=N/Nc1ccccc1F)C(=N)N1CCOCC1,.,.,.,.,8.1*,.
SMILES,ERa SRC1 pot,ERa SRC1 inh,MRP reversal,Smad3 FoxH1 inh,MRP1 act,ERb SRC1 inh
O=C(O)[C@H](Cc1cc(I)c(O)c(I)c1)C1CCCCC1,.,.,.,11,.,.
O=C(c1ccco1)N1CCN(C(=O)c2cc(-c3ccccc3)nc3ccccc23)CC1,95,-3,-6,-1,-4,-16
C=CCn1c(=O)c2c(C)c(C)sc2n2c(Nc3ccc(OC)cc3)nnc12,103,4,6,-7,7.7*,2
CC(=O)N1CCN(c2ccc(S(=O)(=O)N3CCCCC3)cn2)CC1,115,3,-1,10,-2,-7
C=CCn1c(SCC(=O)c2cccs2)nc2sc(C)c(C)c2c1=O,163,62*[fluorescence artefact?],-10,-1,0,24
COc1ccc(CN2CC(C(=O)NCCCN3CCN(C)CC3)CC2=O)cc1 (stereo not given),111,-1,-1,7,1,0
Cn1nnnc1SCC(=O)N(C1CCCCC1)C1CCCCC1,108,-5,8,-9,-2,51*[fluorescence artefact?]
O=C(O)[C@@H](O)c1ccc(F)cc1,.,.,.,2,.,.
Nc1nc(-c2ccccc2)nc2sc3c(c12)CCCC3,.,.,.,.,-3,.
O=C1c2cccc(O)c2C(=O)c2c(O[C@@H]3O[C@H](CO)[C@@H](O)[C@H](O)[C@H]3O)cccc21,.,.,.,70*,.,.
Cc1ccc(NC(=O)COc2ccc(S(=O)(=O)N3CCOCC3)cc2)cc1,116,-6,-9,-11,-3,-10
CN(C)/C=C(/C(=O)c1ccc(Cl)cc1)S(=O)(=O)c1ccc(Cl)cc1,.,.,.,.,0,.
O=C1CCCC2=C1C(c1ccco1)Nc1ccc3ccccc3c12 (stereo not given),4,89*[fluorescence artefact?],6,-3,-2,89*[fluorescence artefact?]
Cc1cc(C)nc(N/N=C/c2cccc3ccccc23)n1,.,.,.,.,5.7*,.
C[N+](C)([O-])CCC=C1c2ccccc2CCc2ccccc21,.,.,.,11,.,.
NS(=O)(=O)c1cc2c(cc1Cl)NC(C1C[C@H]3C=C[C@@H]1C3)NS2(=O)=O (stereo not given in full),106,-4,5,0,2,-6
CC(=O)c1c(C)[nH]c(C(=O)OCc2ccccc2)c1C,.,.,.,.,-2,.
OC1(C(O)(c2ccc(-c3ccccc3)cc2)c2ccc(-c3ccccc3)cc2)CCCCC1,.,.,.,41,.,.
C=CCc1c(C)nc(-c2ccccc2)nc1N/N=C(\C)c1ccccc1,.,.,.,.,5.5*,.
CC1CCCC(NC(=O)COC(=O)CCC2CCCC2)C1C (stereo not given),109,0,10,2,0,-28
Cc1c(C(=O)OC2CCC(C)CC2)[nH]c2c1C(=O)CCC2 (stereo not given),89,6,25,4,5.2*,3
CC12CCC(=O)N1C(C(=O)OCC(=O)Nc1sccc1C#N)CS2 (stereo not given),37,91*[fluorescence artefact?],3,14,-1,68*
COc1cc2c(cc1C1NC(=S)NC(C)=C1C(=O)N(C)C)CCCC2 (stereo not given),.,.,.,.,-2,.
C=CCNS(=O)(=O)c1ncnc2nc[nH]c12,.,.,.,-8,.,.
Cc1noc(/C=C/N(C)C)c1S(=O)(=O)N1CCCC(C(=O)NC(C)c2ccccc2)C1 (stereo not given),117,11,6,12,0,-1
c1ccc(-c2nccc(-c3ccc(-n4cnc5ccccc54)cc3)n2)cc1,148,92*[fluorescence artefact?],3,0,0,63*[fluorescence artefact?]
CCOC(=O)c1c(C)oc2ccc(NS(=O)(=O)c3ccc4c5c(cccc35)C(=O)N4)cc12,52,67*[fluorescence artefact?],-1,8,-2,65*[fluorescence artefact?]
